# According to the supplement of paper PMC12067093, “Discovery and optimisation of a covalent ligand for TRIM25 and its application to targeted protein ubiquitination” (Chemical Science, 2025):
# Of roughly 21,000 targets only a part is listed; those with the largest changes were picked by preference.
# Compound: Cc1cc(ccc1-c1ccccc1)C(=O)N1CCCN(CC1)C(=O)CCl [compound 10]
# Experiment: probe-labelled cysteine peptide fold change vs DMSO (competition) (log2 fold change); higher = less target engagement (more negative = stronger competition)
# Conditions: 50 µM; THP-1; incubation time: 4 h
# 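Also: competitive profiling in live THP-1 cells: cysteine peptides tagged with an iodoacetamide desthiobiotin (IA-DTB) probe, intensity after compound treatment relative to DMSO-treated cells.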
# Sequence of UniProt Q96MC6 (Q96MC6 whole entry): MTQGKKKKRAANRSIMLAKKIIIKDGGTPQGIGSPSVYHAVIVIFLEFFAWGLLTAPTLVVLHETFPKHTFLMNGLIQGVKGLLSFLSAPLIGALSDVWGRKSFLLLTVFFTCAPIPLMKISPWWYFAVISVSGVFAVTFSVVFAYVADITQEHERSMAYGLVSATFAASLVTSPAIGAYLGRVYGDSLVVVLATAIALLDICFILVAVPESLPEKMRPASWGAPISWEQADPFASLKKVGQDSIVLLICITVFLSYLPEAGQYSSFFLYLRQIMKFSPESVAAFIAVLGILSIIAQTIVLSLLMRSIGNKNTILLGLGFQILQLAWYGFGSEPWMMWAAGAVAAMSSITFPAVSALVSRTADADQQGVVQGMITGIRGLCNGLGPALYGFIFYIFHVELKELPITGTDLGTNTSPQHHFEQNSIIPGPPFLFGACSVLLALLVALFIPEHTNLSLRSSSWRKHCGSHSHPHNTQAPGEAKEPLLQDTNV
# Sequence of UniProt Q05BQ5 (Q05BQ5 whole entry, looked up): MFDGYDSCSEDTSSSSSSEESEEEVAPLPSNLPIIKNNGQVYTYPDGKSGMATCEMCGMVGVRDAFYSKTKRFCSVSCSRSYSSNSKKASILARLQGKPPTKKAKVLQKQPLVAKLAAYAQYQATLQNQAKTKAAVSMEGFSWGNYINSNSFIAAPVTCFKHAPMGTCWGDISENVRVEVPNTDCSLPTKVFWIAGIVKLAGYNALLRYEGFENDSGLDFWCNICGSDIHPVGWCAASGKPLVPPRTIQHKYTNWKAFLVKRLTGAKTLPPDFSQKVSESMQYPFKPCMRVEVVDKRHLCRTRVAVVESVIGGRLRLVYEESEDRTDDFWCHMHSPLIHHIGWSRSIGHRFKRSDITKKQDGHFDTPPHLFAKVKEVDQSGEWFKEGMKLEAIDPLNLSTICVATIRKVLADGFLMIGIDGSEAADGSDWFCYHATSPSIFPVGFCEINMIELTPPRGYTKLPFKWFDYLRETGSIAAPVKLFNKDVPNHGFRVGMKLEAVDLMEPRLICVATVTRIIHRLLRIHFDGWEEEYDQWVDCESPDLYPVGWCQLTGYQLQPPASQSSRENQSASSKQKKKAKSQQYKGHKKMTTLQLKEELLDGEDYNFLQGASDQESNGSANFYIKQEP
# Sequence of UniProt Q8IWA4 (Q8IWA4 whole entry): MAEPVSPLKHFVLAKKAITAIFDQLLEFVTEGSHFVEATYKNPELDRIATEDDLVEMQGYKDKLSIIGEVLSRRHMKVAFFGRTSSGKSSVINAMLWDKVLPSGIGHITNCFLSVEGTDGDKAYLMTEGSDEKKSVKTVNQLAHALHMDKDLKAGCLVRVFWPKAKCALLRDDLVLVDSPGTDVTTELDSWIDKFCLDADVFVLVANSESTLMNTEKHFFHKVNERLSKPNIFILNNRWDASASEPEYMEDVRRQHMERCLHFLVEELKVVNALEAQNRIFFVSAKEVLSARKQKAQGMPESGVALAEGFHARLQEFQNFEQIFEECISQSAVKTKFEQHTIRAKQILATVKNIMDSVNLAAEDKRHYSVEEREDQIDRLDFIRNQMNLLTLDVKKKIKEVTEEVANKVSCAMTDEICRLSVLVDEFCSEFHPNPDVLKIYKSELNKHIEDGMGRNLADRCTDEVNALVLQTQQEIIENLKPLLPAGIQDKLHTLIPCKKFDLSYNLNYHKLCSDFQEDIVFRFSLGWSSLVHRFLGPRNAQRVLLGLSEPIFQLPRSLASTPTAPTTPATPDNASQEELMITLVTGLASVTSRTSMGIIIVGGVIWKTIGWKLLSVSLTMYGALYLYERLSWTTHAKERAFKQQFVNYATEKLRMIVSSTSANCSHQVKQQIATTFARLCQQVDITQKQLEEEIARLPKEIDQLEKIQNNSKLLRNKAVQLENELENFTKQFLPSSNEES
# Sequence of UniProt P50579 (P50579 whole entry, looked up): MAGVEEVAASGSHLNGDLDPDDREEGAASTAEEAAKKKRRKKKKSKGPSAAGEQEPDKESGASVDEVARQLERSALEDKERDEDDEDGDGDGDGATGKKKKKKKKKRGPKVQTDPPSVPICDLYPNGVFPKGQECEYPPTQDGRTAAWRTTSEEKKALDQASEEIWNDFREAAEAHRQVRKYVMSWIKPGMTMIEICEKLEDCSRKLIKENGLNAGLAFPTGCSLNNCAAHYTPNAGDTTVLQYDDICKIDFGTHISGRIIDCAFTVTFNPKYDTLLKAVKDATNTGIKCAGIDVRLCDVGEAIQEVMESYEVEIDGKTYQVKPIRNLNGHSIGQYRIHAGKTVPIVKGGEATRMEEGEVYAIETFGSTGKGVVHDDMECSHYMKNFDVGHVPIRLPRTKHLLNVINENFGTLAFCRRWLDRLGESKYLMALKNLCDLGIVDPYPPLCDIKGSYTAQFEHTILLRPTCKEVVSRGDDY
# Sequence of UniProt P33991 (P33991 whole entry, looked up): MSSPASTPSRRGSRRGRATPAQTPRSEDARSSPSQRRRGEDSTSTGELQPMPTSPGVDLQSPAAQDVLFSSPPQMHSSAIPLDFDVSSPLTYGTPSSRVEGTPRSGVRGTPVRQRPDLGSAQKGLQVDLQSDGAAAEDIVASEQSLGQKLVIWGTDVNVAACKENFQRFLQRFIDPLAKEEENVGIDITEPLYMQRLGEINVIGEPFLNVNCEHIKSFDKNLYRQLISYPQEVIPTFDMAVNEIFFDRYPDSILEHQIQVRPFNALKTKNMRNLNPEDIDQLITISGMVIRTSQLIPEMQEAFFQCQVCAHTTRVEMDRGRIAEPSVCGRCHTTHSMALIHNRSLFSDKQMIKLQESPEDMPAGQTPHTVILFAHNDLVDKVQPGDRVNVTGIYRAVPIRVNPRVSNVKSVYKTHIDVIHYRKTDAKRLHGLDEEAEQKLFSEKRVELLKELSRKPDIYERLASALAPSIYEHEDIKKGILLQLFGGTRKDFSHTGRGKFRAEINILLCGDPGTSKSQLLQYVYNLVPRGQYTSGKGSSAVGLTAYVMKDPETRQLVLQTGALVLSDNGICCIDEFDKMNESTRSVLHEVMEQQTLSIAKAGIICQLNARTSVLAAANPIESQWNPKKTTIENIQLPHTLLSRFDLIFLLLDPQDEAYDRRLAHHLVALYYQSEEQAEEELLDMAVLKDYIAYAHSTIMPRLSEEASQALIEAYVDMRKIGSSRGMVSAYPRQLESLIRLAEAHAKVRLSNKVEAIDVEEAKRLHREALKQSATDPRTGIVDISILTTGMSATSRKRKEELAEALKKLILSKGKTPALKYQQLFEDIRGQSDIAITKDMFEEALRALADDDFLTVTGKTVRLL
# Sequence of UniProt Q8NHJ6 (Q8NHJ6 whole entry, looked up): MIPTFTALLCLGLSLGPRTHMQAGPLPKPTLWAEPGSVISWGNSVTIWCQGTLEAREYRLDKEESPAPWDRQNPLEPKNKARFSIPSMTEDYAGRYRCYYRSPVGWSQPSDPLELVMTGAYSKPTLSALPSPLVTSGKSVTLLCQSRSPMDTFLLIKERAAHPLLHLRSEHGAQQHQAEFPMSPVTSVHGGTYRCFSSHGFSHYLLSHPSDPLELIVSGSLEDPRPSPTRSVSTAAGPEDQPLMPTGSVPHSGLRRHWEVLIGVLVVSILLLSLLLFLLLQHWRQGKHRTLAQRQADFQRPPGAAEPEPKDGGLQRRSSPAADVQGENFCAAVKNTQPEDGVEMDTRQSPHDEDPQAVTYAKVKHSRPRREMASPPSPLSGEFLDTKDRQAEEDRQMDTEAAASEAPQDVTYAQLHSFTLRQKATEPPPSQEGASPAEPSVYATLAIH
# Sequence of UniProt Q14149 (Q14149 whole entry, looked up): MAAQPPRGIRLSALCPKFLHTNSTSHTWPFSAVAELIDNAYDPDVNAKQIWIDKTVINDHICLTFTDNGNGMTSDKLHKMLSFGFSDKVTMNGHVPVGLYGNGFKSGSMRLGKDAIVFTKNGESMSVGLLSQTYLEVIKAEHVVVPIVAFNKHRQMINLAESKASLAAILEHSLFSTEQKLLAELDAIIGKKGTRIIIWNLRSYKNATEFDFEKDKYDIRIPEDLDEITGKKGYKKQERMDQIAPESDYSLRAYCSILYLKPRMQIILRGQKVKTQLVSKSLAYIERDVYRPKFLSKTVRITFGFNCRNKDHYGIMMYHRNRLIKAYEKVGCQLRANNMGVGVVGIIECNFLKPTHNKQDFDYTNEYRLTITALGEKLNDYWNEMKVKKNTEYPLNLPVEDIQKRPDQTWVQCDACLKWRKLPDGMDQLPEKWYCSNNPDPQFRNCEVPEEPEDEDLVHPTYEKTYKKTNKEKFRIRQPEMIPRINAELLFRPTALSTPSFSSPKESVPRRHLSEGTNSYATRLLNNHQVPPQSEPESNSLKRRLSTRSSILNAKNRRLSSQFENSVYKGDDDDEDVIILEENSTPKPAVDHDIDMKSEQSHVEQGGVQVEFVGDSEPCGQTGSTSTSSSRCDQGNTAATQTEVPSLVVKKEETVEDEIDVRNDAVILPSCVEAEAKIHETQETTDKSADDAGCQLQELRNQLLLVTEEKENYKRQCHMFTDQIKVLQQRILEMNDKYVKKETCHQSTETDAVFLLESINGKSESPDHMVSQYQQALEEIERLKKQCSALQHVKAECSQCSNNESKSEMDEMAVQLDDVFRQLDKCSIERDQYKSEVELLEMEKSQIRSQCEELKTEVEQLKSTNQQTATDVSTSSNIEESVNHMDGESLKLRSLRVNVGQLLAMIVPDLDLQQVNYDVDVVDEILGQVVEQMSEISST
# Sequence of UniProt P45983 (P45983 whole entry, looked up): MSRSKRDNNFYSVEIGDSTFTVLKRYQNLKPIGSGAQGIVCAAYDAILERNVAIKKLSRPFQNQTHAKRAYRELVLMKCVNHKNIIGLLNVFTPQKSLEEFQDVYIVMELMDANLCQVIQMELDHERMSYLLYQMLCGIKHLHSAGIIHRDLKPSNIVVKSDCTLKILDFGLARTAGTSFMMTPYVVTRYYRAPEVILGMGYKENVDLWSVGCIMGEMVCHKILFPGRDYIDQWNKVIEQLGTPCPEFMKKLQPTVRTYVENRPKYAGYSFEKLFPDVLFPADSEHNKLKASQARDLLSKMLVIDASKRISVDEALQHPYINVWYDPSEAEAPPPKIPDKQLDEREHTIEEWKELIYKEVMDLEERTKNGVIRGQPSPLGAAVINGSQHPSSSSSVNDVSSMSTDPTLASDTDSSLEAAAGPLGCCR
row,Target,probe-labelled cysteine peptide fold change
1,MIB1_Q86YT6_103_CAECTNYDLCTVCYHGDK (UniProt Q86YT6),-0.0966
2,MYBL2_P10244_147_SCWTEEEDRIICEAHK (UniProt P10244),-0.335
3,MYCBP2_O75592_505_CLHACGISLFDLEK (UniProt O75592),0.236
4,MRC2_Q9UBG0_1234_TTSCDTK (UniProt Q9UBG0),-0.499
5,MAP4K1_Q92918_334+335_SSSLGIPDADCCR (UniProt Q92918),-1.18
6,MGAT2_Q10469_378_IFHAGDCGMHHK (UniProt Q10469),-0.149
7,LRCH4_O75427_283_GSALGDLAPSRPPSFSPCPAEDLFPGHR (UniProt O75427),-1.33
8,MFN1_Q8IWA4_513_LCSDFQEDIVFR (UniProt Q8IWA4),0.451
9,MYH9_P35579_671_CIIPNHEKK (UniProt P35579),-1.18
10,MYBBP1A_Q9BQG0_338_HYGEHVCTAK (UniProt Q9BQG0),0.083
11,MYCBP2_O75592_3241_DTICELCGESHPYPVTYHMR (UniProt O75592),-0.18
12,LYSMD2_Q8IV50_106_LFTNDCIFLK (UniProt Q8IV50),-1.77
13,MAPK8_P45983_163_SDCTLK (UniProt P45983),-1.24
14,LY75_O60449-2_1697_NQCTDHGADMISIHNEEENAFILDTLK (UniProt O60449),0.022
15,LIMS1_P48059_240+252_GLAYCETHYNQLFGDVCFHCNR (UniProt P48059),0.118
16,MORC3_Q14149_671_NDAVILPSCVEAEAK (UniProt Q14149),-0.0456
17,MKI67_P46013_643_SQHDILQMICSK (UniProt P46013),-2.28
18,MLST8_Q9BVC4_34_FWQAHSGICTR (UniProt Q9BVC4),0.0338
19,MAGT1_Q9H0U3_87_QCVVCK (UniProt Q9H0U3),0.464

row,Target,probe-labelled cysteine peptide fold change
1,MYCBP2_O75592_3263_QAHPGCGR (UniProt O75592),0.00399
2,MYCBP2_O75592_4318_QVFKEEEEAIKVDLHEGCGR (UniProt O75592),-0.439
3,METAP2_P50579_263_IIDCAFTVTFNPK (UniProt P50579),0.0277
4,MCM3_P25205_119+123+126_TLTSCFLSCVVCVEGIVTK (UniProt P25205),-1.13
5,LRRC47_Q8N1G4_367_LHEDLCEK (UniProt Q8N1G4),-0.0285
6,MYH9_P35579_988_KLEEEQIILEDQNCK (UniProt P35579),-0.0225
7,MED13_Q9UHV7_681_NQCLSAIASDAEQEPK (UniProt Q9UHV7),0.0925
8,MCM2_P49736_661_FDILCVVR (UniProt P49736),0.398
9,MBTD1_Q05BQ5_288_VSESMQYPFKPCMR (UniProt Q05BQ5),0.00392
10,LIMS1_P48059_281_AWCVNCFACSTCNTK (UniProt P48059),0.175
11,MFSD14A_Q96MC6_465_HCGSHSHPHNTQAPGEAK (UniProt Q96MC6),-1.11
12,LRRFIP1_Q32MZ4_456_CMVEVPQELETSTGHSLEK (UniProt Q32MZ4),-0.23
13,MCM6_Q14566_158_THPVHPELVSGTFLCLDCQTVIRDVEQQFK (UniProt Q14566),-0.522
14,MSI1_O43347_167_VCEIHFHEINNK<|>MSI2_Q96DH6_168_VCEIHFHEINNK (UniProt Q96DH6+O43347),0.236
15,LILRB4_Q8NHJ6_330_SSPAADVQGENFCAAVK (UniProt Q8NHJ6),-0.214
16,MCM4_P33991_328_IAEPSVCGR (UniProt P33991),-0.0125
17,MAPK9_P45984_222_GCVIFQGTDHIDQWNK (UniProt P45984),0.0724
18,MYBBP1A_Q9BQG0_623_SPAESCDLLGDIQTCIR (UniProt Q9BQG0),-0.16
19,LENG8_Q96PV6_584_SLCMVK (UniProt Q96PV6),-1.09
